The results in this text go back to article PMC7862700, “An all-to-all approach to the identification of sequence-specific readers for epigenetic DNA modifications on cytosine”.

Common to all, as to experiment: DAPPL (digital affinity profiling via proximity ligation, sequencing); 10 mM Tris-HCl pH 7.5, 50 mM NaCl, 1 mM DTT, 4% glycerol, room temperature, 30 min; GST-TFs on glutathione beads, 16-mer random dsDNA library, 0.1% formaldehyde crosslink after washing; high values mean tight binding
Holding throughout (conditions): protein: recombinant; tags: N-terminal GST; dsDNA, one strand shown

For test [1], the target named is T1, FLI1 (Homo sapiens, UniProt Q01543 1-452).
T1 sequence: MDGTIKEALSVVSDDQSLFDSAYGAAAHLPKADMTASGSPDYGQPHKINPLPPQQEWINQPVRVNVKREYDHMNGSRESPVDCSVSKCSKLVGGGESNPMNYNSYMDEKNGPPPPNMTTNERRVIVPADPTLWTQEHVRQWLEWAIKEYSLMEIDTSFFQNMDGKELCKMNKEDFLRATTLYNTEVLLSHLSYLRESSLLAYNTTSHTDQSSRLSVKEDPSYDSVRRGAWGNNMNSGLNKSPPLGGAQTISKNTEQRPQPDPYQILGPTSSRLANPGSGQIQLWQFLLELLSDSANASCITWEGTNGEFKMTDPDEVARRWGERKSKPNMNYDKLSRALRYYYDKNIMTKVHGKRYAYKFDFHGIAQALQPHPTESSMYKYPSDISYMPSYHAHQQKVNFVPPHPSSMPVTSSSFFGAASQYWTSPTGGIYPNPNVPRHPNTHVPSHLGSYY
The gist of the method: (§1)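 Binding signal is given per hexamer as its read frequency for a factor divided by its frequency in the tag-only sample. GST-fused human transcription factors were expressed in yeast, captured on glutathione beads, barcoded with DNA and pooled with that sample, then incubated with 200 nmole of a 16-mer random double-stranded DNA library in Tris/NaCl/DTT/glycerol buffer for 30 min at room temperature. The pools were then washed, crosslinked, proximity-ligated, amplified by PCR and sequenced on an Illumina NextSeq500.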

For test [2], the target named is T2, ELK1 (Homo sapiens, UniProt P19419 1-428).
T2 sequence: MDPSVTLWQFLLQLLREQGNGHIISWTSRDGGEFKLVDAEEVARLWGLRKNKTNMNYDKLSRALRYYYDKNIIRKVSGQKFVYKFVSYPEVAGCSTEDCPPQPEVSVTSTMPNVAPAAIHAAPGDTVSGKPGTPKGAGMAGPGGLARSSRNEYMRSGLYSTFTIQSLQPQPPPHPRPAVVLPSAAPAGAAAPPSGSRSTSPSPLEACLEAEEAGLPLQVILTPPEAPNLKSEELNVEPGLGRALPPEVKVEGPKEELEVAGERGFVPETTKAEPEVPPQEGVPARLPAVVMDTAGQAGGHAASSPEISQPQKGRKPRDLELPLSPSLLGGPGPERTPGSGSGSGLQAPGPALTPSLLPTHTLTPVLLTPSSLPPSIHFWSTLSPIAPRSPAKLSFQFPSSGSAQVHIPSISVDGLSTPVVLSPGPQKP
The gist of the method:
as §1

Test [3] addresses T3, GABPA (Homo sapiens, UniProt Q06546 1-454).
T3 sequence: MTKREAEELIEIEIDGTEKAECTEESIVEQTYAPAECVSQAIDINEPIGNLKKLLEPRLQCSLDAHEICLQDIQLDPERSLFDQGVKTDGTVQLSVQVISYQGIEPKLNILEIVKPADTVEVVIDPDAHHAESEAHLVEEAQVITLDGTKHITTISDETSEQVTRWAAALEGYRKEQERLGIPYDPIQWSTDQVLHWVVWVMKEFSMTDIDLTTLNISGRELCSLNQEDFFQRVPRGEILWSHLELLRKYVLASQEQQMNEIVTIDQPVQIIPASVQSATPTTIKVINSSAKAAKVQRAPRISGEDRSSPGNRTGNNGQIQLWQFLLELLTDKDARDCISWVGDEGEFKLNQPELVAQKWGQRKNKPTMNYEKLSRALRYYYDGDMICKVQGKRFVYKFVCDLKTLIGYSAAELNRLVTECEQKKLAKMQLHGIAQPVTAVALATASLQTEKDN
The gist of the method:
as §1

The target in test [4] is T4, ERG (Homo sapiens, UniProt P11308 1-479).
T4 sequence: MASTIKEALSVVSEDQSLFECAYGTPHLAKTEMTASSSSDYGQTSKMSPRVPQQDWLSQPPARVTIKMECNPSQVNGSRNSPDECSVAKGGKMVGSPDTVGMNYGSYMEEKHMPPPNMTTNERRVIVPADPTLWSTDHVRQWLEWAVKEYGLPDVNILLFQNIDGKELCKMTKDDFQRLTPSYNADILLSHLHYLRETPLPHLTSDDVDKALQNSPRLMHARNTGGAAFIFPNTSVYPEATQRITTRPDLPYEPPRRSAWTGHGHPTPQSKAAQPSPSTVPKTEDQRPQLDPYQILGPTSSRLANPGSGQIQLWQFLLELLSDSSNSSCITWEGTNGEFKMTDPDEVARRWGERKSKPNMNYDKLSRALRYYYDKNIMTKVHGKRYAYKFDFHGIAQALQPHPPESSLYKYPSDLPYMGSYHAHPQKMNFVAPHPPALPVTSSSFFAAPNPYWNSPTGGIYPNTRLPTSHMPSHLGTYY
In short, it runs like this:
as §1

Test [5] addresses ELF1 (Homo sapiens, UniProt P32519 1-619). In short, it runs like this: as §1
In test [6] the target is T5, EHF (Homo sapiens, UniProt Q9NZC4 1-300).
T5 sequence: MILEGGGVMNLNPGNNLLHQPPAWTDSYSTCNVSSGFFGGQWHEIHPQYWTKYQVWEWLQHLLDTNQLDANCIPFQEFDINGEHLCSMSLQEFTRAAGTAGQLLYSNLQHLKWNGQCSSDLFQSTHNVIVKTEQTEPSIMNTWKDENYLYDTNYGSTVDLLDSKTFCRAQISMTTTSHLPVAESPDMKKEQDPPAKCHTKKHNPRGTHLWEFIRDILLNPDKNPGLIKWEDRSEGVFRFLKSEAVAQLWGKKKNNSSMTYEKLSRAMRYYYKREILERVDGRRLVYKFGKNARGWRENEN
The gist of the method:
as §1

Test [7] concerns the target SPI1 (Homo sapiens, UniProt P17947 1-270). In short, it runs like this:
as §1

Test [8] addresses SPIB (Homo sapiens, UniProt Q01892 1-262). The gist of the method: as §1
Test [9] has as its target T6, ELK3 (Homo sapiens, UniProt P41970 1-407).
T6 sequence: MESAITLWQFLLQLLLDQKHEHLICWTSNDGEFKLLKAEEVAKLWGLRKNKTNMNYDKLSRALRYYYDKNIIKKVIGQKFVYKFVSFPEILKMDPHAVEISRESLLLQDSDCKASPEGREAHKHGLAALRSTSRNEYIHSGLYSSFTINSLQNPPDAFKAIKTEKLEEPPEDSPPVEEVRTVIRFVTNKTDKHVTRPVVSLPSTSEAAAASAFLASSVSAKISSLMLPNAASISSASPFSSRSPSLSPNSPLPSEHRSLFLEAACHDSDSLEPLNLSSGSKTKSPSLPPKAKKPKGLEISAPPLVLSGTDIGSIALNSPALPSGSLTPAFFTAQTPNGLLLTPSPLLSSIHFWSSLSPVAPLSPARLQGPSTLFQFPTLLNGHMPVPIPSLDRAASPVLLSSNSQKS
In short, it runs like this: as §1

Test [10] addresses T7, FEV (Homo sapiens, UniProt Q99581 1-238).
T7 sequence: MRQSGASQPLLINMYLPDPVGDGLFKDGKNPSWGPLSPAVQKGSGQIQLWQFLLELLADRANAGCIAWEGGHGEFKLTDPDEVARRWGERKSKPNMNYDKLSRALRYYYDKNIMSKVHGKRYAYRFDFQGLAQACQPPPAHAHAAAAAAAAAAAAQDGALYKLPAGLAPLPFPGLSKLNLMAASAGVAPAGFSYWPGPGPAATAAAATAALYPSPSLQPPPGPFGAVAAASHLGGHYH
The gist of the method: as §1

For test [11], the target named is ETV5 (Homo sapiens, UniProt P41161 1-510). In short, it runs like this: as §1
Chain of ETV5 (P41161 whole entry): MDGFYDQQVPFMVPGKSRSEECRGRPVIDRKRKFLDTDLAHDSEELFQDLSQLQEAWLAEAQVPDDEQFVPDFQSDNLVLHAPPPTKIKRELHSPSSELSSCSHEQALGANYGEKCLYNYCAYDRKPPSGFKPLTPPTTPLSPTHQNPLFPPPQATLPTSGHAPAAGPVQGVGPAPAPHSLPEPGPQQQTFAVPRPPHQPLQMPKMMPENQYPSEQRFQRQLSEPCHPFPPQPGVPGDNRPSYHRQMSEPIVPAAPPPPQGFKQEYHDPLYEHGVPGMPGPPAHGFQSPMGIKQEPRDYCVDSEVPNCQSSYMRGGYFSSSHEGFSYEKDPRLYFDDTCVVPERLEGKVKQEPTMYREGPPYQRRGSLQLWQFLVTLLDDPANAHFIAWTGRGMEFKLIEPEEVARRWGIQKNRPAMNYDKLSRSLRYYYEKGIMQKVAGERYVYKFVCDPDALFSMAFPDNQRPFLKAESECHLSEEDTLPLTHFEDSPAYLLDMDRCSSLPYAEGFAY
Test [12] has as its target T8, SPIC (Homo sapiens, UniProt Q8N5J4 1-248).
T8 sequence: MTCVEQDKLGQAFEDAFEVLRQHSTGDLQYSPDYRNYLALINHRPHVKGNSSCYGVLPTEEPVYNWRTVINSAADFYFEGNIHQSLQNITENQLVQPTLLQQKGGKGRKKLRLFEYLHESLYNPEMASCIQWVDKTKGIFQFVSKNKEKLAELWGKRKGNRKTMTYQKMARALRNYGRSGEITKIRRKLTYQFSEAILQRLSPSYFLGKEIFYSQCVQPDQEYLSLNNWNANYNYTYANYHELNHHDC
In short, it runs like this: as §1

Test [13] concerns the target ELF4 (Homo sapiens, UniProt Q99607 1-663). The gist of the method: as §1
Test [14] deals with T9, ELK4 (Homo sapiens, UniProt P28324-2 1-405).
T9 sequence: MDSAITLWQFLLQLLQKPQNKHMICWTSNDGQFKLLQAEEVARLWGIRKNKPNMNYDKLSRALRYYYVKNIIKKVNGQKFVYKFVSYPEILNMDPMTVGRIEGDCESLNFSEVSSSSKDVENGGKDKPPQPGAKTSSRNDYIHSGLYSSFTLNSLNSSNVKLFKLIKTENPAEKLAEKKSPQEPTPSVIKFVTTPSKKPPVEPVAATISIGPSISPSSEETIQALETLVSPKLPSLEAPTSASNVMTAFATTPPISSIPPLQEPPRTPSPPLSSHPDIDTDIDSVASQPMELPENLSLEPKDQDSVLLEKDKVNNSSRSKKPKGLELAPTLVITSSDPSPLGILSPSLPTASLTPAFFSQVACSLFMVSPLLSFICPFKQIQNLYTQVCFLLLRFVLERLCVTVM
The gist of the method:
as §1

In test [15] the target is T10, ETV2 (Homo sapiens, UniProt O00321 1-342).
T10 sequence: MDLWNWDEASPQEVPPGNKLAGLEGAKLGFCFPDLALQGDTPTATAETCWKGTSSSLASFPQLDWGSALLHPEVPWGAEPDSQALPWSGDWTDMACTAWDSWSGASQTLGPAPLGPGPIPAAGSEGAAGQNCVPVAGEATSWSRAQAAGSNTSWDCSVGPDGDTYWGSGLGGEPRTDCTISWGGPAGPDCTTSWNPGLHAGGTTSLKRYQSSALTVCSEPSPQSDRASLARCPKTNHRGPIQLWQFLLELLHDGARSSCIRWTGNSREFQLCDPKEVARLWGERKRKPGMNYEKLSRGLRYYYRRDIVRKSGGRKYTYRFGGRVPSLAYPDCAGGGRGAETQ
In short, it runs like this: as §1

Test [16] addresses T11, ELF3 (Homo sapiens, UniProt P78545 1-371).
T11 sequence: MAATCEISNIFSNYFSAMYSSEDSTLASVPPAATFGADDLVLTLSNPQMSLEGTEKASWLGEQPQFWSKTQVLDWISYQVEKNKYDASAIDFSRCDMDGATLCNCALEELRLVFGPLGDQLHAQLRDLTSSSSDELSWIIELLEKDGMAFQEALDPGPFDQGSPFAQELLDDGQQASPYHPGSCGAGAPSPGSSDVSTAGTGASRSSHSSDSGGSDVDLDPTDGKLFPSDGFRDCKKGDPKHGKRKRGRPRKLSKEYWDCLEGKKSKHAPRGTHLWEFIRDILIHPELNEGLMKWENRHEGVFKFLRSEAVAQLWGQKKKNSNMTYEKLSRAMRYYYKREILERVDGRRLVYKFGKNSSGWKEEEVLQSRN
In short, it runs like this: as §1

Test [17] deals with CRX (Homo sapiens, UniProt O43186 1-299). The gist of the method:
as §1

Test [18] addresses ETV1 (Homo sapiens, UniProt P50549 1-477). The gist of the method: as §1

Chain of CRX (O43186 whole entry): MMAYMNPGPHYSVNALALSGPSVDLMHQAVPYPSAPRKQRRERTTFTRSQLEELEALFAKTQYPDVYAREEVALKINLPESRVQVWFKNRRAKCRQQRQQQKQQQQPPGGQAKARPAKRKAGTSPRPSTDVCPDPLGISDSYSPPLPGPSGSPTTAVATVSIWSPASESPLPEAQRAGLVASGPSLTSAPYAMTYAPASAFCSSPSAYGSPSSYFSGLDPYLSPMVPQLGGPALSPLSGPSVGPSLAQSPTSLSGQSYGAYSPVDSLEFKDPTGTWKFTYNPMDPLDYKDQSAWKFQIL
Chain of SPIB (Q01892 whole entry): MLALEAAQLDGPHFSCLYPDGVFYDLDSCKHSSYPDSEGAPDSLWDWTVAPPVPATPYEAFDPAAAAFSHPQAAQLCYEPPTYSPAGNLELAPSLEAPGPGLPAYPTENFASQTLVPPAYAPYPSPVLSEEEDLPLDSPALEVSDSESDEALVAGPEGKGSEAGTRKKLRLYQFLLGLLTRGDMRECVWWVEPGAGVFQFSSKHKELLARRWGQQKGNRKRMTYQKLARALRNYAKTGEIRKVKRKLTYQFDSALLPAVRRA
Chain of ELF1 (P32519 whole entry): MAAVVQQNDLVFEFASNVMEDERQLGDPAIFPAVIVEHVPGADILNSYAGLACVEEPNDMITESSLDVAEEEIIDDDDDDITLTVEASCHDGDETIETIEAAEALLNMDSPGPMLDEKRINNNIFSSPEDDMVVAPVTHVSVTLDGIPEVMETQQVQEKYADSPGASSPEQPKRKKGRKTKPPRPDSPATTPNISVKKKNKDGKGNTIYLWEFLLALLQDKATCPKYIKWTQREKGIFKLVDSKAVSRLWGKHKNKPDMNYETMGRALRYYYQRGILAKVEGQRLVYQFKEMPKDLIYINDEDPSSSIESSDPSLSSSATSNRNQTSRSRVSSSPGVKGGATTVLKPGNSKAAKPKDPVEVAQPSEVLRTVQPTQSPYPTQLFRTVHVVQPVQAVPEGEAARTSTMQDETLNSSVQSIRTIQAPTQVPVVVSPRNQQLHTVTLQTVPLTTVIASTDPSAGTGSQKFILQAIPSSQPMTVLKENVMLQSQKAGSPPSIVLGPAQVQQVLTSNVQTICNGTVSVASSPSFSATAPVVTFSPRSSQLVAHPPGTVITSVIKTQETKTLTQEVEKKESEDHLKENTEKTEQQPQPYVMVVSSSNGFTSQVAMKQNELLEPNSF
Chain of ELF4 (Q99607 whole entry): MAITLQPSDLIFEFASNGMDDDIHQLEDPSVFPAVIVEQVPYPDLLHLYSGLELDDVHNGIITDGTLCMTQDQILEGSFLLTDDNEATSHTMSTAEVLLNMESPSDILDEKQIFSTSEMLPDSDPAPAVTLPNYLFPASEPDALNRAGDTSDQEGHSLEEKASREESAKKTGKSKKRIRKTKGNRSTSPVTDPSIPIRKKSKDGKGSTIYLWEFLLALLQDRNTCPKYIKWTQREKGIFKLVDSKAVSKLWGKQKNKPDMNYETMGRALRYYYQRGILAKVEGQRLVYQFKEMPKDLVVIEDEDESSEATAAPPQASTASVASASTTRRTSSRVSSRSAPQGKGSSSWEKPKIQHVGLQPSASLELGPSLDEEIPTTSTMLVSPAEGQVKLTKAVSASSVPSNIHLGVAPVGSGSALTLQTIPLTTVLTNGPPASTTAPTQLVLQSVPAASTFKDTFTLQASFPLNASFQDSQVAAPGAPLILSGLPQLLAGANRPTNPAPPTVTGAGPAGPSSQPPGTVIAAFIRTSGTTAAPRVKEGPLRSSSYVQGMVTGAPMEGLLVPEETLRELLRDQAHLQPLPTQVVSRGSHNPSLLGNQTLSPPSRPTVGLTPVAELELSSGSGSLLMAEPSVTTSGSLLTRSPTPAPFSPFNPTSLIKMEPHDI
Chain of ETV1 (P50549 whole entry): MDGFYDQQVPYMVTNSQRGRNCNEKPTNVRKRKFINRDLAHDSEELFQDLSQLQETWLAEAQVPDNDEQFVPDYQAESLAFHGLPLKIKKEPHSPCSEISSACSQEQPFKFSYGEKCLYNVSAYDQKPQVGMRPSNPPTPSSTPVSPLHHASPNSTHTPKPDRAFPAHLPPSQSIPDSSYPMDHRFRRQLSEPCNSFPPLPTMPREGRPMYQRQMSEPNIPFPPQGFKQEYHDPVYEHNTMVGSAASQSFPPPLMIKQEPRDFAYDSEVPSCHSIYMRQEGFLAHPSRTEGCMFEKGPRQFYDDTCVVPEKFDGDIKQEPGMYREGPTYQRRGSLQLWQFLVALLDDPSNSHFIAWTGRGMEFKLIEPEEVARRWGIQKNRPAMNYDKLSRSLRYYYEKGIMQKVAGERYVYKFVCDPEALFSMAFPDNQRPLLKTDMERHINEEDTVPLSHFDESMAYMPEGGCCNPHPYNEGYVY

Regarding TGCATA, the binding signal in [1] was 1.08 fold enrichment (6-mer frequency, TF over GST control); in [2] it was 1.11 fold enrichment (6-mer frequency, TF over GST control); in test [3], 1.13 fold enrichment (6-mer frequency, TF over GST control); in [4], 1.11 fold enrichment (6-mer frequency, TF over GST control); in [5] it was 1.06 fold enrichment (6-mer frequency, TF over GST control); in test [6], 1.16 fold enrichment (6-mer frequency, TF over GST control). The binding signal in test [7] is 1.15 fold enrichment (6-mer frequency, TF over GST control); in [8], 1.11 fold enrichment (6-mer frequency, TF over GST control); in test [9] it was 1.15 fold enrichment (6-mer frequency, TF over GST control); in test [10] it was 1.13 fold enrichment (6-mer frequency, TF over GST control); in [11], 1.14 fold enrichment (6-mer frequency, TF over GST control); in test [12] it was 1.17 fold enrichment (6-mer frequency, TF over GST control). The binding signal in [13] is 1.2 fold enrichment (6-mer frequency, TF over GST control); in [14], 1.13 fold enrichment (6-mer frequency, TF over GST control); in test [15] it was 1.02 fold enrichment (6-mer frequency, TF over GST control); in test [16], 1.03 fold enrichment (6-mer frequency, TF over GST control); in test [17] it was 1.01 fold enrichment (6-mer frequency, TF over GST control); in [18], 1.07 fold enrichment (6-mer frequency, TF over GST control).
As for TTGGGC, the binding signal was 1.03 fold enrichment (6-mer frequency, TF over GST control) in [1]; 1.07 fold enrichment (6-mer frequency, TF over GST control) in [2]; 1.01 fold enrichment (6-mer frequency, TF over GST control) in test [3]; 1.07 fold enrichment (6-mer frequency, TF over GST control) in test [4]; 1.03 fold enrichment (6-mer frequency, TF over GST control) in test [5]; 1.1 fold enrichment (6-mer frequency, TF over GST control) in test [6]. For the same sequence, the binding signal in test [7] is 1.2 fold enrichment (6-mer frequency, TF over GST control); in test [8], 1.1 fold enrichment (6-mer frequency, TF over GST control); in [9] it was 1.21 fold enrichment (6-mer frequency, TF over GST control); in test [10], 1.13 fold enrichment (6-mer frequency, TF over GST control); in test [11], 1.12 fold enrichment (6-mer frequency, TF over GST control); in test [12], 1.07 fold enrichment (6-mer frequency, TF over GST control). For the same sequence, the binding signal in [13] is 1.1 fold enrichment (6-mer frequency, TF over GST control); in [14], 1.05 fold enrichment (6-mer frequency, TF over GST control); in test [15], 1.15 fold enrichment (6-mer frequency, TF over GST control); in test [16], 1.18 fold enrichment (6-mer frequency, TF over GST control); in test [17], 1.03 fold enrichment (6-mer frequency, TF over GST control); in test [18], 1.13 fold enrichment (6-mer frequency, TF over GST control).
